Assay results published in publication PMC5540273 (PLoS ONE, 2017).

Experiments:
Conditions in all cases: concentration: 1 μM,replicates: in singlicate; n = 1
[1] = system: RIOK1
[2] = system: RIOK2
[3] = system: RIOK3
[4] = system: RIPK1
[5] = system: RIPK2
[6] = system: RIPK4
[7] = system: RIPK5
[8] = system: ROCK1
[9] = system: ROCK2
[10] = system: ROS1
[11] = system: RPS6KA4(Kin.Dom.1-N-terminal)
[12] = system: RPS6KA4(Kin.Dom.2-C-terminal)
[13] = system: RPS6KA5(Kin.Dom.1-N-terminal)
[14] = system: RPS6KA5(Kin.Dom.2-C-terminal)
[15] = system: T1, RSK1(Kin.Dom.1-N-terminal)
T1 construct: gene RPS6KA1

[16] = system: T2, RSK1(Kin.Dom.2-C-terminal)
T2 construct: gene RPS6KA1

[17] = system: T3, RSK2(Kin.Dom.1-N-terminal)
T3 construct: gene RPS6KA3

[18] = system: T4, RSK2(Kin.Dom.2-C-terminal)
T4 construct: gene RPS6KA3

[19] = system: T5, RSK3(Kin.Dom.1-N-terminal)
T5 construct: gene RPS6KA2

[20] = system: T6, RSK3(Kin.Dom.2-C-terminal)
T6 construct: gene RPS6KA2
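Further: KINOMEscan kinase panel screen.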

Row | SMILES | %Inh [1] | %Inh [2] | %Inh [3] | %Inh [4] | %Inh [5] | %Inh [6] | %Inh [7] | %Inh [8] | %Inh [9] | %Inh [10] | %Inh [11] | %Inh [12] | %Inh [13] | %Inh [14] | %Inh [15] | %Inh [16] | %Inh [17] | %Inh [18] | %Inh [19] | %Inh [20]
1 | CC(=O)Nc1ccc(-c2cc3ncnc(SCC(=O)O)c3s2)cc1 | 8% | 0% | 15% | 0% | 0% | 2% | 14% | 0% | 0% | 6% | 6% | 47% | 0% | 15% | 0% | 25% | 0% | 0% | 14% | 19%
2 | COc1cccc(CNC(=O)NC2CCN(c3ccnc(Nc4cc(OC)c(OC)c(OC)c4)n3)C2)c1 (centres unmarked) [GSK1379765] | 63% | 0% | 56% | 17% | 0% | 40% | 5% | 67% | 76% | 48% | 1% | 0% | 0% | 0% | 17% | 0% | 7% | 29% | 22% | 1%
3 | Cn1ccc2ncnc(Oc3ccc(NC(=O)Nc4cccc(C(F)(F)F)c4)c(F)c3)c21 | 0% | 0% | 23% | 23% | 52% | 0% | 0% | 0% | 0% | 53% | 37% | 0% | 0% | 19% | 0% | 0% | 6% | 13% | 0% | 22%
4 | Cl.Cl.NC[C@H](CC1CCCCC1)NC(=O)c1ccc(-c2ccnc3[nH]ccc23)s1 [GSK1581428] | 100% | 45% | 90.1% | 0% | 0% | 0% | 0% | 100% | 98.9% | 26% | 82% | 79% | 84% | 67% | 23% | 12% | 83% | 0% | 57% | 21%
5 | Cc1cccc2c(-c3ccncc3)c(-c3ccc(F)cc3)nn12.Cl [GW461487] | 0% | 100% | 0% | 0% | 48% | 0% | 0% | 18% | 12% | 0% | 0% | 0% | 0% | 6% | 11% | 51% | 3% | 32% | 0% | 19%
6 | CSc1nccc(-c2c(-c3ccc(F)cc3)ncn2CCCN2CCOCC2)n1.Cl [SB-217146] | 0% | 0% | 0% | 0% | 0% | 3% | 33% | 40% | 10% | 0% | 27% | 0% | 0% | 4% | 3% | 17% | 46% | 0% | 0% | 18%
7 | Cc1ccc(C(=O)Nc2ccc(Oc3ccc4nc(NC(=O)C5CC5)cn4c3)c(F)c2)c(=O)n1-c1ccccc1 | 0% | 0% | 9% | 99.9% | 12% | 0% | 0% | 0% | 0% | 0% | 22% | 0% | 0% | 0% | 0% | 0% | 0% | 37% | 22% | 2%
8 | CCNCC(Cc1ccccc1)NC(=O)c1cc(Br)c(-c2ccnc3[nH]ccc23)s1.Cl.Cl (centres unmarked) [GSK1383280] | 61% | 61% | 72% | 0% | 0% | 20% | 32% | 99.8% | 99.6% | 44% | 67% | 21% | 43% | 22% | 21% | 18% | 42% | 0% | 10% | 1%
9 | O=C(Nc1ccccc1)c1cccc(Oc2ccc3nccn3n2)c1 | 0% | 11% | 8% | 15% | 0% | 26% | 0% | 34% | 0% | 0% | 0% | 10% | 0% | 16% | 0% | 100% | 9% | 46% | 24% | 0%
10 | CC(=O)Nc1nc2cnc(Nc3cc(NC(=O)c4cccc(CC(C)(C)C#N)c4)ccc3C)nc2s1 | 0% | 22% | 0% | 0% | 0% | 25% | 0% | 19% | 0% | 6% | 0% | 2% | 13% | 0% | 5% | 0% | 0% | 26% | 0% | 0%
